Consider five compounds from PubChem BioAssay.

Experiment [1] is described as follows: yeast TOR pathway RPL19A-GFP modulators, primary screen, cell-based, S. cerevisiae, multiplex flow cytometry (AID 1862; in the data active = percent of DMSO control GFP below about 86%;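 note: lower values mimic rapamycin by blocking the RPL19A rise seen in DMSO cells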). The conditions noted are these: S. cerevisiae RPL19A-GFP strain, flow cytometry fluorescence, 3 h; at 10 µM; stronger effect = lower value. A general note: A flow cytometer gives signals particle by particle.
Experiment [2] in a line: modulators of MEP2-GFP levels in yeast, primary screen, S. cerevisiae, multiplex flow cytometry (AID 1867;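 active = GFP response, as percent of the DMSO control, above the screen-wide mean plus 3 SD, about 139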;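 note: median GFP channel fluorescence of barcode-gated MEP2-GFP cells measured by flow cytometry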). The conditions noted are these: S. cerevisiae MEP2-GFP strain, 3 h, at 10 µM, stronger effect = higher value, 100% means same as DMSO wells.
Experiment [3] in a line: modulators of CIT2-GFP expression in yeast, primary screen, S. cerevisiae, GFP fusion, multiplex flow cytometry (AID 1870;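 active = percent response above a set limit, the screen-wide mean plus 3 SD, cut at about 130% in these data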;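 note: barcoded CIT2-GFP strain pooled with four other GFP strains with rapamycin as positive control; median GFP fluorescence per well over plate mean of DMSO wells so 100% = DMSO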). The conditions noted are these: 3 h, at 10 µM, stronger effect = higher value.
Experiment [4] in a line: modulators of LAP4-GFP expression in yeast, primary screen, S. cerevisiae, multiplex flow cytometry (AID 1873;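 active = GFP signal, as percent of the solvent control, above the screen mean plus 3 SD, about 149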). The conditions noted are these: 3 h, at 10 µM, stronger effect = higher value.
Experiment [5] can be described thus: modulators of AGP1-GFP expression in yeast TOR pathway, primary screen, cell-based, multiplex flow cytometry, S. cerevisiae (AID 1887;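 active = GFP signal above the screen-wide mean plus 3 SD, that is over about 124.5% of the solvent control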;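 note: AGP1-GFP fusion strain of S. cerevisiae within a five-strain barcoded multiplex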). The conditions noted are these: 3 h, at 10 µM, stronger effect = higher value.
A short description of experiment [6]: inhibitors of CD8+ T cell-vesicle binding, pilot screen, LFA-1/ICAM-1 modulator project, MLPCN validation set, flow cytometry (AID 2523).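 For vesicle binding response: mean PE anti-B7-1 fluorescence of CD8+ cells relative to row control; 100% = QL9-loaded vesicles with DMSO vehicle in the same plate row.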 The conditions noted are these: 2C mouse CD8+ T cells, at 7 µM, stronger effect = lower value; double positive events: measured here: CD8+/vesicle+ event percentage.
Experiment [7] has as its target Integrin beta-1 (Homo sapiens) + Integrin alpha-4 (Homo sapiens) (UniProt P13612+P05556). The experiment can be described thus: inhibition of HUTS-21 binding to VLA-4, pilot screen, VLA-4 allosteric modulator project, U937 cells, HUTS-21 mAb, flow cytometry, validation set (AID 2674;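 active = inhibition above 50%, about 3 SD of the validation set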;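 note: antibody binding induced by the VLA-4 ligand LDV present at three times its Kd; 0% = LDV ligand with antibody and no compound and 100% = antibody without LDV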). The conditions noted are these: HUTS-21 LIBS mAb binding, at 6.7 µM, stronger effect = higher value, binding induced by LDV ligand.

The nature of experiment [8]: superoxide lowering in aged yeast cells, pilot screen, validation compound set (AID 2706;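 active = superoxide response below 65% of plate, a cut near 3 SD across the whole screen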;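 note: yeast exposed to compound for one week at 30 degrees C before staining; 100% = mean of all compound wells on the same plate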). The conditions noted are these: S. cerevisiae aging, superoxide DHE fluorescence; at 10 µM; stronger effect = lower value.
In experiment [9] the target is Beta-adrenergic receptor kinase 1 (Homo sapiens) (UniProt P25098). Briefly: GRK2 binders displacing RNA aptamer, biochemical, validation, human GRK2, bead flow cytometry (AID 488806;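 active = aptamer binding inhibition above 30%, about 3 SD of noise from non-fluorescent compounds; inactive = inhibition at or below 30%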). The conditions noted are these: bead-bound GRK2, FAM-aptamer displacement, at 10 µM, stronger effect = higher value.
Experiment [10] concerns the target Beta-2 adrenergic receptor (Homo sapiens) (UniProt P07550). The experiment can be described thus: beta2AR agonists driving receptor internalization, pilot screen, cell-based, FAP fluorogen, flow cytometry, validation set (AID 504459;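 active = percent response above 42, roughly 3 SD of non-fluorescent test compounds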;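 note: agonist-driven loss of surface beta2AR via internalization measured by FAP dye flow cytometry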). The conditions noted are these: Am2.2-beta2AR cells, FAP surface receptor flow cytometry; at 10 µM; stronger effect = higher value.
Experiment [11] deals with AP-2 complex subunit beta (Homo sapiens) (UniProt P63010). Briefly: inhibitors of arrestin peptide binding to AP2, pilot screen, biochemical, validation set, GST-AP2 beads, flow cytometry (AID 504541;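 active = inhibition above 54%, about 3 SD of non-fluorescent compounds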;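 note: AP2 carries R879A mutation and is captured from E. coli lysate; bead-bound FITC arrestin peptide fluorescence measuring arrestin peptide binding to AP2; 0% = DMSO wells and 100% = excess unlabeled arrestin peptide control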). The conditions noted are these: FITC arrestin peptide, at 10 µM, stronger effect = higher value, AP2 beta2 appendage fragment, R879A mutant.
The nature of experiment [12]: yeast V-ATPase proton transport modulators, S. cerevisiae, pHLuorin, HTS validation (AID 504600; in the data active = response above about 15%;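 note: plate controls were DMSO for no effect and reference compound for full effect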). The conditions noted are these: S. cerevisiae pHLuorin cytosolic pH, at 10 µM, stronger effect = higher value.
The subject of experiment [13] is anti-desmoglein-3 scFv antibody binding to human DSG3. The experiment can be described thus: inhibitors of anti-DSG3 scFv binding to DSG3, pilot screen, biochemical, validation compound set, bead-based, flow cytometry (AID 588368;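 active = binding below the plate cutoff, the plate median minus 3 SD, with a reading above zero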;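 note: signal is the median channel fluorescence of bead-bound GFP antibody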). The conditions noted are these: Protein G beads, DSG3-Fc, scFv-GFP binding, at 10 µM, stronger effect = lower value.
Experiment [14] in a line: inhibitors of fungal efflux pumps CDR1, CDR2, MDR1, pilot screen, validation compound set, multiplex, phenotypic (AID 588506;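 active = efflux inhibition above 0.42, the validation set average plus 4 SD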;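 note: Nile Red retained in cells so higher fluorescence means more efflux inhibition; 0 = negative control wells and 1 = enniatin B 25 µM full block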). The conditions noted are these: S. cerevisiae pump-expressing triplex, Nile Red efflux flow cytometry; at 10 µM; stronger effect = higher value; the pumps come from Candida albicans.
Experiment [15] has as its target ATP-binding cassette sub-family B member 6 (Homo sapiens) (UniProt Q9NP58). Briefly: ABCB6 transporter inhibitors, pilot screen, K562-ABCB6 cells, flow cytometry, validation set (AID 588550;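 active = inhibition above the screen-wide mean plus 3 SD, about 51%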;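 note: 0% = DMSO wells and 100% = benzethonium chloride 70 µM positive control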). The conditions noted are these: K562-ABCB6 porphyrin accumulation, 1 h, at 10 µM, stronger effect = higher value.
Experiment [16] can be described thus: promoters of myeloid differentiation in arrested cells, primary screen, cell-based, GFP/MAC1 double positive, flow cytometry, validation set (AID 588685;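 active = differentiation response of at least 50%, scaled between solvent and reference control, from cells with both markers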;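 note: compound exposure lasts four days before antibody staining and flow analysis; 0% = DMSO wells and 100% = 5 µM fulvestrant positive control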). The conditions noted are these: ER-HoxA9 marrow cells, stronger effect = higher value, normalized: vehicle 0, fulvestrant 100.

Structures are written as SMILES. Results filed as inconclusive are left out. The source made the active and inactive calls.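 Rule for the calls, unless noted: active = response below a set limit, under 55% cells CD8-positive and vesicle-bound, and CD8 cells' 90th-percentile brightness under 279; inactive = the rest.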

Sequence of Beta-2 adrenergic receptor (Homo sapiens) (P07550 whole entry, looked up): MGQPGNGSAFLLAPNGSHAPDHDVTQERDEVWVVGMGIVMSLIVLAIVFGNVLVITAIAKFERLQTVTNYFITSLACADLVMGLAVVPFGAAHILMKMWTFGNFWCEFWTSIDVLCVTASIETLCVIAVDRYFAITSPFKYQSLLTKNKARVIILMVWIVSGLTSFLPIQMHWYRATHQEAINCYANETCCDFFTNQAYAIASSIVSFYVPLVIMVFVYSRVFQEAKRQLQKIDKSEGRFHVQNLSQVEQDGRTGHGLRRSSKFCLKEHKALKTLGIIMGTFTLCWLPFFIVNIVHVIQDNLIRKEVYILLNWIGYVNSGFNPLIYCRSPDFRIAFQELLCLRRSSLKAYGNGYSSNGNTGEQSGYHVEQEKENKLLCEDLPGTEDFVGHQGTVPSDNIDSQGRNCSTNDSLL
Sequence of Beta-adrenergic receptor kinase 1 (Homo sapiens) (P25098 whole entry, looked up): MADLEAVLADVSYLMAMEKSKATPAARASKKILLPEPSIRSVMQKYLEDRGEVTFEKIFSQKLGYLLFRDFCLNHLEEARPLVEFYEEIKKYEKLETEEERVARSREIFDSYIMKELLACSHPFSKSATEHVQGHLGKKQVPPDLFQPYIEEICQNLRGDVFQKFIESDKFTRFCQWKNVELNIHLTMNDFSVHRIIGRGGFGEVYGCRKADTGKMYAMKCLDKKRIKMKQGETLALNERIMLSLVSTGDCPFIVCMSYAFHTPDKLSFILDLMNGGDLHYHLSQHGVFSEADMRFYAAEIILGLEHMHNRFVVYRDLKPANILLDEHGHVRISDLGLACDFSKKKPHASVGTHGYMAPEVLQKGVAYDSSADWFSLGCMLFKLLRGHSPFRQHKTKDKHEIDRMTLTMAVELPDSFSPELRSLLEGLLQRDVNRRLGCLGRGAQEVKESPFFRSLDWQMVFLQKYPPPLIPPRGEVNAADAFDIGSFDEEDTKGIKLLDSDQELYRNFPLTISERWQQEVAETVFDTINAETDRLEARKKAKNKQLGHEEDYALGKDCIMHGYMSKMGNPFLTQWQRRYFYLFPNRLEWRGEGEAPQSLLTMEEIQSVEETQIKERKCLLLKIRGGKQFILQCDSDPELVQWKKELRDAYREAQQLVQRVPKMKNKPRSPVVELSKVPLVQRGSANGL
Sequence of Integrin beta-1 (Homo sapiens) + Integrin alpha-4 (Homo sapiens) (P05556 whole entry, looked up): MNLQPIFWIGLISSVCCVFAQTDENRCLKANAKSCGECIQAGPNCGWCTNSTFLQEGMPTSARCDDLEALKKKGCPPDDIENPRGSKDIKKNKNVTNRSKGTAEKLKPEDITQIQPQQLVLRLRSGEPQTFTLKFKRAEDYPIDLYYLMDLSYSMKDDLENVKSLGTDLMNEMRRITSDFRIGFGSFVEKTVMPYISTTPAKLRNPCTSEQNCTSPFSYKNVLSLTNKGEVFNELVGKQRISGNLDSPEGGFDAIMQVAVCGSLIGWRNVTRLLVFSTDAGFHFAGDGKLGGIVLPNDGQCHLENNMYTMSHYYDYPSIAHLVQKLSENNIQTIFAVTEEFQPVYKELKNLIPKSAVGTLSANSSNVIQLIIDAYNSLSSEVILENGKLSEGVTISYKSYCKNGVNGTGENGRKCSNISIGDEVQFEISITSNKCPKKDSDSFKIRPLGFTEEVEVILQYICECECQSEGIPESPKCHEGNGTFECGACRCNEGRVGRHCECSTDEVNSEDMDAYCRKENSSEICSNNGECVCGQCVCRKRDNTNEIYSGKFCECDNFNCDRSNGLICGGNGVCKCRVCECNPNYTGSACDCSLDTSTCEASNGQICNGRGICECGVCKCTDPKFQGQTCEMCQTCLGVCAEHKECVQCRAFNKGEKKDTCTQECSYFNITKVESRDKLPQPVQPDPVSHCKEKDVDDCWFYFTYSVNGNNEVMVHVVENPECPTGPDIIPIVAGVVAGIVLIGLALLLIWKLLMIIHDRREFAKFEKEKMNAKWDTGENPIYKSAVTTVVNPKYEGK
Sequence of Integrin beta-1 (Homo sapiens) + Integrin alpha-4 (Homo sapiens) (P13612 whole entry, looked up): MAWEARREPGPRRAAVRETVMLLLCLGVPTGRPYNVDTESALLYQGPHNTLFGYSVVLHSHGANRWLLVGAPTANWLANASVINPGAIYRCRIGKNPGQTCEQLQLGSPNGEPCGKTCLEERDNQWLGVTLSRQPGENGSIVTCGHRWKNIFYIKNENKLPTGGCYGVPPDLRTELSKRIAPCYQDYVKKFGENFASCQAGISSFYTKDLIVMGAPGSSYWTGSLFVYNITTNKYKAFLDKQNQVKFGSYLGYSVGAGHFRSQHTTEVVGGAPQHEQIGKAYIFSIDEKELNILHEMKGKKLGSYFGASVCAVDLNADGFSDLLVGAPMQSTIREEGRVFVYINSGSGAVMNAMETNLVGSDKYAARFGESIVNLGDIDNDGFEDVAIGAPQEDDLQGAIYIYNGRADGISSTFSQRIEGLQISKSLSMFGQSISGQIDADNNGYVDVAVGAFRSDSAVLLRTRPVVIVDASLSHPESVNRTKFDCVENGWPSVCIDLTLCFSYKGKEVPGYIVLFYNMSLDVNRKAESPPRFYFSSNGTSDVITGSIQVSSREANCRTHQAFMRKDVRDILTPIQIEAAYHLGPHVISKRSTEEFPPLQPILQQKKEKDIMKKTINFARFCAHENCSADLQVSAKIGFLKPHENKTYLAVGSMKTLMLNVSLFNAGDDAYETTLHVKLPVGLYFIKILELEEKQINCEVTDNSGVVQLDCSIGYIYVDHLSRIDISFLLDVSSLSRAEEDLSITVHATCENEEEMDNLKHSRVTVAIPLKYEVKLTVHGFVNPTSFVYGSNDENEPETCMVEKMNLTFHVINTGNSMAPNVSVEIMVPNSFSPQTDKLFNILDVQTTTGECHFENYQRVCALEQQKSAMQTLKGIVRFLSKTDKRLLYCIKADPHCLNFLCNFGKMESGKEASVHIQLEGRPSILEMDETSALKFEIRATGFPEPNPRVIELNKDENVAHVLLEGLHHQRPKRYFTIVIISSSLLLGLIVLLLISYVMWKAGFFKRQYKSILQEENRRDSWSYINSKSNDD
Sequence of AP-2 complex subunit beta (Homo sapiens) (P63010 whole entry, looked up, the tested form may be a part, one chain of several): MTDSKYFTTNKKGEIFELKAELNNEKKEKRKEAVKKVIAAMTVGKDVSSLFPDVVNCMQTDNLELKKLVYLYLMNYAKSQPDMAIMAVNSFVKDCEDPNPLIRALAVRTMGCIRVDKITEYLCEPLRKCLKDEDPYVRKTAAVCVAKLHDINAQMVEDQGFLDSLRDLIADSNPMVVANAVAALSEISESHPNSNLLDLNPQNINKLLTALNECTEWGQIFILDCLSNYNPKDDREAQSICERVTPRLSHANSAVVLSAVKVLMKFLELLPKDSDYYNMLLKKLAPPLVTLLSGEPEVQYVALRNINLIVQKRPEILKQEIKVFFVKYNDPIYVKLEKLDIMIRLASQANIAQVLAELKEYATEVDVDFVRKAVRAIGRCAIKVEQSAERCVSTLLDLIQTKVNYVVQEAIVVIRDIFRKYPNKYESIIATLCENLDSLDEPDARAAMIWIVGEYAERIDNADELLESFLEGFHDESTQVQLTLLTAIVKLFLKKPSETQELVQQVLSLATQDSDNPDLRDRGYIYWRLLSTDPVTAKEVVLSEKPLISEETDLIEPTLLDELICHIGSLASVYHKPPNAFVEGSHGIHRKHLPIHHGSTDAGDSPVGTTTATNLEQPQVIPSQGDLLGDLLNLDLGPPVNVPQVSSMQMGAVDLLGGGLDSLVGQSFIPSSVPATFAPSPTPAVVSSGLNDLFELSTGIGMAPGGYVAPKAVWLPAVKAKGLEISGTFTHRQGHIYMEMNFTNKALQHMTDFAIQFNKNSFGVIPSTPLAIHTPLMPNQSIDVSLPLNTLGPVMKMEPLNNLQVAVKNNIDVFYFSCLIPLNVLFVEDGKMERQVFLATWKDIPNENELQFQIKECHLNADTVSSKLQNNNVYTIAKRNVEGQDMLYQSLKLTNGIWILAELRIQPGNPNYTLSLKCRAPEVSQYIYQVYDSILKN
Sequence of ATP-binding cassette sub-family B member 6 (Homo sapiens) (Q9NP58 whole entry, looked up): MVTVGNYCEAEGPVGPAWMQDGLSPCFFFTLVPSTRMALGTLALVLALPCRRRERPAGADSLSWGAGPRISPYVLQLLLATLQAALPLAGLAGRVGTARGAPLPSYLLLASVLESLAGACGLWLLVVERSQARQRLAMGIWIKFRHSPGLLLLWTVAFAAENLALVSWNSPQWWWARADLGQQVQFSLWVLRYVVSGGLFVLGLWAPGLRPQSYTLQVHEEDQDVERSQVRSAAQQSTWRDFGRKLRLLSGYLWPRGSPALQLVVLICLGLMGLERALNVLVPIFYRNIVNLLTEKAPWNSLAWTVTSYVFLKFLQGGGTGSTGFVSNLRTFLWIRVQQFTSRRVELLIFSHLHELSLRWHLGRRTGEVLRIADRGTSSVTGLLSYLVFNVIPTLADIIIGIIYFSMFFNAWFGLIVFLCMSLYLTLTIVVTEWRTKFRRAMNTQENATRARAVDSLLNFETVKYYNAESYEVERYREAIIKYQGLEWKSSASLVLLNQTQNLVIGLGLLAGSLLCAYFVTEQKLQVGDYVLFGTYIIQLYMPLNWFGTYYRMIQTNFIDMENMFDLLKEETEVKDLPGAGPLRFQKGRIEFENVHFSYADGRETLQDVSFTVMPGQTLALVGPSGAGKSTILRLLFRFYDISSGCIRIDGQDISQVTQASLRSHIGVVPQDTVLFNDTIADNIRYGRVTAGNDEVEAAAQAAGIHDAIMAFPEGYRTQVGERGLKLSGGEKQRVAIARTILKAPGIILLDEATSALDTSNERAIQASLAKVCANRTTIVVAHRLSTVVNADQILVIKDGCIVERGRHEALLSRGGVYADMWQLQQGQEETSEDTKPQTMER

With `Cc1cccc(Nc2ncccc2C(=O)O)c1C`, in experiment [1], the percent of DMSO control GFP is 103% (inactive). For the same compound, the GFP response vs DMSO in [2] is 103% (inactive); in experiment [4] it was 90.1% (inactive). In addition, the percent response of DMSO control in [3] is 109% (inactive). Besides, the GFP response, % of DMSO in experiment [5] was 108% (inactive). In experiment [6], this compound displayed a double positive events of 62.7%. Further, the vesicle binding response in experiment [6] was 203% (inactive). Moreover, the inhibition – broadly, the relative decrease from the control value, in per cent – in experiment [7] was 2.66% (inactive); in experiment [11], 1.75% (inactive); in [15] it was 6% (inactive). Further, the superoxide response (% of plate) in [8] was 105% (inactive). Further, the aptamer binding inhibition in [9] was 1% (inactive). The response in experiment [10] is -6.59% (inactive); in experiment [12] it was -0.8% (inactive). Besides, in experiment [13], the binding (% of control) was 98.4% (inactive). Besides, the efflux inhibition (fraction of control) in [14] is 0.08 (inactive). Further, in [16], the differentiation response is -9.53% (inactive).
With `COc1ccc(-c2c3c(=O)n(C)c(=O)n(C)c3cn2C2CCCCC2)cc1`, the percent of DMSO control GFP in experiment [1] was 95.2% (inactive). The GFP response vs DMSO in experiment [2] is 109% (inactive); in experiment [4], 113% (inactive). Moreover, the percent response of DMSO control in [3] is 88.2% (inactive). Also, the GFP response, % of DMSO in [5] is 92.6% (inactive). Further, the double positive events in experiment [6] came out at 58.5%. The vesicle binding response in experiment [6] was 132% (inactive). Also, the inhibition is -14.1% (inactive) in experiment [7], 1.05% (inactive) in experiment [11] and 9% (inactive) in experiment [15]. For the same compound, the superoxide response (% of plate) in experiment [8] is 106% (inactive). In addition, the aptamer binding inhibition in experiment [9] is -1% (inactive). The response in experiment [10] is 14.9% (inactive); in experiment [12], 2.1% (inactive). Besides, the binding (% of control) in experiment [13] is 95.5% (inactive). Moreover, the efflux inhibition (fraction of control) in experiment [14] is 0.05 (inactive). In experiment [16], the differentiation response is -16.8% (inactive).
For `C[C@H]([C@@H](N)C(=O)N[C@@H](C(=O)O)[C@@H]1O[C@H](n2ccc(=O)[nH]c2=O)[C@@H](O)[C@H]1O)[C@@H](O)c1ccc(O)cn1`, in experiment [1], the percent of DMSO control GFP is 91.5% (inactive). Moreover, the GFP response vs DMSO in experiment [2] is 130% (inactive); in experiment [4], 82.5% (inactive). Moreover, the percent response of DMSO control in [3] was 93.9% (inactive). Besides, in experiment [5], the GFP response, % of DMSO was 84.5% (inactive). The double positive events in experiment [6] is 59.1%. In addition, the vesicle binding response in [6] is 184% (inactive). In addition, the figures for the inhibition in experiment [7], in [11] and in experiment [15] were -9.06% (inactive), 5.36% (inactive) and 9% (inactive), respectively. In experiment [8], the superoxide response (% of plate) is 117% (inactive). The aptamer binding inhibition in experiment [9] is 7% (inactive). The response in [10] is -4.72% (inactive); in experiment [12] it was 2.7% (inactive). The binding (% of control) in experiment [13] was 104% (inactive). In experiment [14], the efflux inhibition (fraction of control) is -0.06 (inactive). The differentiation response in experiment [16] is 4.09% (inactive).
For the compound `COc1cc(NC(=O)COc2ccccc2)c(OC)cc1NC(C)=O`, the percent of DMSO control GFP in [1] was 101% (inactive). The GFP response vs DMSO in experiment [2] was 133% (inactive); in [4], 94.6% (inactive). Also, the percent response of DMSO control in experiment [3] is 114% (inactive). Also, the GFP response, % of DMSO in [5] is 101% (inactive). For the same compound, the double positive events in [6] is 59.7%. The vesicle binding response in experiment [6] is 216% (inactive). The inhibition is -14.9% (inactive) in experiment [7], -5.93% (inactive) in [11] and 0% (inactive) in experiment [15]. Besides, the superoxide response (% of plate) in [8] is 93% (inactive). The aptamer binding inhibition in experiment [9] is 1% (inactive). For the same compound, the response in [10] is -3.81% (inactive); in experiment [12], -0.91% (inactive). For the same compound, the binding (% of control) in [13] is 110% (inactive). Also, the efflux inhibition (fraction of control) in experiment [14] was -0.42 (inactive). The differentiation response in experiment [16] was 5.73% (inactive).
As to `CCOC(=O)C1=C[C@]2(CC)CCCN3CCc4c(n1c1ccccc41)[C@@H]32`, in experiment [1], the percent of DMSO control GFP is 98.4% (inactive). In addition, the GFP response vs DMSO in experiment [2] was 107% (inactive); in experiment [4], 104% (inactive). Moreover, the percent response of DMSO control in experiment [3] was 96.6% (inactive). Moreover, the GFP response, % of DMSO in [5] is 96.5% (inactive). This compound also gave a double positive events in [6] of 56.4%. Moreover, the vesicle binding response in experiment [6] is 43.9% (inactive). The inhibition was -4.6% (inactive) in experiment [7], -10.5% (inactive) in experiment [11] and 8% (inactive) in [15]. In experiment [8], the superoxide response (% of plate) was 92.5% (inactive). The aptamer binding inhibition in [9] is -1% (inactive). Also, the values for the response in experiment [10] and in experiment [12] were -5% (inactive) and 4.61% (inactive), respectively. The binding (% of control) in experiment [13] was 97.2% (inactive). Moreover, in experiment [14], the efflux inhibition (fraction of control) is -0.23 (inactive). Moreover, the differentiation response in [16] was -3.67% (inactive).
